Measured values as given in PubChem BioAssay AID1159580 (chemical genetic matrix, 2015).
Hit rate of the full screen: of about 5,500 compounds, about 2,000 (36%) were called active. Inconclusive results (about 18%) are left out. Cut-off read from the data, not from the text of the source: active = normalized growth mostly below about 0.91 (no sharp cut-off); inconclusive = no clear call, values can overlap the other calls; inactive = mostly above about 0.92. This is one part of the list.

Experiment: chemical genetic growth profiling, strain panel (AID 1159580);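 note: tested at 20 µM; growth read once vehicle control cultures reached saturation at 30 °C; 1 = growth at the plate median or of vehicle wells; lower values mean less growth of the strain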
Conditions: S. cerevisiae deletion strains, growth OD
[1] = locus YAL040C, strain CLN3, hits give low values
[2] = locus YCL061C, strain MRC1 (second series), hits give low values
[3] = locus YDR363W, strain ESC2, hits give low values
[4] = locus YER002W, strain NOP16, hits give low values
[5] = locus YGR229C, strain SMI1, hits give low values
[6] = locus YNL153C, strain GIM3, hits give low values
[7] = locus YNL175C, strain NOP13, hits give low values
[8] = locus YNL197C, strain WHI3, hits give low values
[9] = locus YNL224C, strain SQS1, hits give low values
[10] = locus YOR083W, strain WHI5 (second series), hits give low values
[11] = locus YPL241C, strain CIN2, hits give low values

Measured: normalized growth

CCc1c(C(=O)OC)ncc2[nH]c3cc(OC)c(OC)cc3c12
inactive: [1] 0.994 | [2] 0.994 | locus YDR150W, strain NUM1, hits give low values 0.995 | [3] 1 | [4] 0.99 | [5] 1.05 | locus YJR075W, strain HOC1, hits give low values 0.99 | locus YMR307W, strain GAS1, hits give low values 1.01 | [6] 0.984 | [7] 0.998 | [8] 0.992 | [9] 1.02 | [10] 1 | [11] 0.999

NC(=O)CNCCC(c1ccccc1)c1ccccc1
inactive: [1] 0.962 | [2] 0.987 | [3] 0.965 | [4] 0.969 | locus YGR078C, strain PAC10, hits give low values 0.993 | [5] 0.895 | [6] 1.04 | [7] 0.993 | [8] 1.01 | [9] 0.991 | [10] 1.03 | [11] 0.984
